Bioassay records as filed in PubChem BioAssay.
The entries come from a sample that favours hits as a whole.
TbREL1 inh: TbREL1 RNA ligase inhibitors, primary screen, biochemical, FRET fluorescence | RNA-editing ligase 1, mitochondrial (Trypanosoma brucei brucei), P86926 | AID 1117264, 2014 | actives 0.49% (n = 89,000) | TbREL1 RNA ligation | inhibition, % at 9.66 µM;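 active = inhibition above the mean inhibition across all screened compounds plus 3 SD, cut at about 11% in these data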
TbREL1 confirm: TbREL1 RNA ligase inhibitors, confirmation, biochemical, FRET fluorescence, triplicate; shares compounds with TbREL1 inh; TbREL1 RNA ligation; inhibition, % at 9.66 µM; actives 37% (n = 390); AID 1117282, 2014;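 active = mean inhibition across replicates above a set limit taken from the earlier primary screen, cut at about 11% in these data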
Numbers stand for hits; i = inactive.

SMILES	TbREL1 inh	others
C=CCn1c(CNC(=O)c2ccccc2F)nnc1SCC(=O)NC(C)c1ccccc1 (stereo not drawn)	12.3	TbREL1 confirm=i
CCCCC(=O)N1CCN(C(=O)c2ccc3c(c2)nc(C)n3C2CCCC2)CC1	i
CC(=O)N1CCCN(C(=O)CCn2nnc3ccccc32)CC1	i
CCN=C1NC(c2ccc(C(F)(F)F)cc2)C(C(=O)OC)=C(C)N1Cc1cccc(C(F)(F)F)c1 (stereo not drawn)	i
CN(C)CCCN(C(=O)c1ccc(C(=O)c2ccccc2)cc1)c1nc2c(F)cccc2s1	i
Cc1ccc(-n2c(SCC(=O)Nc3ccccc3-c3ccccc3)nnc2-c2ccccn2)cc1	i
CCOC(=O)CC[C@H](NC(=O)[C@@H]1CC=C[C@@H]2CCN(Cc3ccc(Cl)cc3)C(=O)[C@@H]21)C(=O)OCC	i
CC1CCC2(CC1)CCC2NCc1ccc(Cl)c(Cl)c1 (stereo not drawn)	i
CCOP(=O)(OCC)c1ccc2c(c1)C(=O)c1ccccc1-2	i
C(=C\c1ccccc1)/CSc1nc2ncccc2[nH]1	i
COc1ccc2nc(C)cc(Nc3ccccc3O)c2c1	i
Cn1cccc1CC(=O)NN=Cc1cccc(F)c1	i
COP(N)(=O)C(CC(C)C)NC(=O)OCc1ccccc1 (stereo not drawn)	i
Cc1cc(C)cc(N(CC(=O)NC2CCC(C)CC2)S(=O)(=O)c2ccc(C(C)(C)C)cc2)c1 (stereo not drawn)	i
Cc1ccc2nc(C3CCCCC3)c(Cc3ccccc3C(F)(F)F)n2c1	i
Cc1cc(C)c2sc(N(CCCN(C)C)C(=O)c3ccc(Br)s3)nc2c1	i
COC(=O)C1=C(C)N(Cc2cccc(C(F)(F)F)c2)C(=NCC2CC2)NC1c1ccccc1C(F)(F)F (stereo not drawn)	15	TbREL1 confirm=15
COc1cc(NC(=O)C2CCN(c3nnc(-n4cccc4)s3)CC2)cc(OC)c1	i
O=C(NC1CCCc2c1cnn2-c1ccc(F)cc1F)c1ccccc1 (stereo not drawn)	i
CCOc1cc(NC(=O)C2CCCO2)c(OCC)cc1NC(=O)C1CC1 (stereo not drawn)	i
COC(=O)C1=C(C)N(C)C(=NCc2ccccc2C(F)(F)F)NC1c1ccc(Cl)cc1 (stereo not drawn)	13	TbREL1 confirm=i
Cc1ccc(CN2CCCCC(NC(=O)c3ccc(-c4ccccc4)cc3)C2=O)cc1 (stereo not drawn)	i
O=C(OCc1cn(Cc2ccc(C(F)(F)F)cc2)nn1)N1CCCC1	i
COCCN(C(=O)/C=C/c1ccccc1)c1c(N)n(Cc2ccccc2)c(=O)[nH]c1=O	i
COC(=O)C1CN(CCO)CCS(=O)(=O)N1Cc1cccc(Cl)c1 (stereo not drawn)	i
SMILES	TbREL1 inh	others
Nc1ccc(-c2nc3ccc(N)cc3[nH]2)cc1	18	TbREL1 confirm=36
COc1cc2c(cc1NC(=O)CSc1nnc(COc3ccccc3)n1Cc1ccco1)oc1ccccc12	i
Cc1ccc(-n2c(SCC(=O)Nc3ccc(S(=O)(=O)Nc4nccs4)cc3)nnc2-c2cccs2)cc1	i
Cc1onc(-c2ccccc2)c1-c1n[nH]c(=S)n1-c1ccccc1	26	TbREL1 confirm=i
Cc1ccc(N2C(=O)c3ccc(N)cc3C2=O)cc1C	i
Cc1ccccc1NC(=S)N(CCN(C)C)C(C)c1ccccn1 (stereo not drawn)	14	TbREL1 confirm=i
COC(=O)C1=C(C)N(Cc2ccccc2C(F)(F)F)C(=NCc2ccc(OC)cc2)NC1c1cccc(Cl)c1 (stereo not drawn)	19	TbREL1 confirm=18
C/C(C=NNC(=O)CSc1nc2ccccc2n1Cc1ccccc1Cl)=C\c1ccccc1	i
Cc1ccc(C(=O)NCCN2C(=O)C3C4C=CC(C4)C3C2=O)cc1 (stereo not drawn)	i
Cc1ccc(-n2nnnc2SCC(=O)c2c(N)n(C3CC3)c(=O)[nH]c2=O)cc1	i
COCCN(C(=O)/C=C/c1ccccc1)c1nnc(-c2cccnc2)s1	12	TbREL1 confirm=i
O=C(C1CCN(c2cncnc2)CC1)N1CCCC1	i
COC(=O)C1=C(C)N(CCCC(=O)O)C(=O)NC1c1ccc(C(F)(F)F)cc1 (stereo not drawn)	i
Nc1cccc2cc(S(=O)(=O)O)ccc12	26	TbREL1 confirm=i
